HIF act = HIF pathway transcriptional activation; activation, % at 7.5 µM (by protocol); AID 1910; U2OS HRE-luciferase reporter, luminescence; normalized: DMSO 0%, desferrioxamine 100%; 300,000 compounds, 0.32% hits;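 active means mean activation of at least 10% of the iron chelator positive control signal, with at least half of replicates also reaching 10%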
HSF1 activator = increases HSF-1 driven luciferase reporter signal; NIH3T3-HGL HSF-1 luciferase reporter, MG132, 8 h; 100% = twice DMSO control signal; activation, % at 9 µM; 300,000 compounds, 1.7% hits; AID 504408;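 active means mean replicate activation of at least 50% with a set share of replicates each reaching 50%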;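 further: 0% = median of the neutral control wells and 100% = twice that signal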
ARNT-TACC3 inh = disruptors of human ARNT/TACC3 interaction | AlphaScreen His-ARNT PAS-B/GST-TACC3 binding, luminescence; TACC3 fragment carries E629A point mutation | inhibition, % at 9.99 µM | 390,000 compounds, 0.66% hits | Q9Y6A5;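 active means mean inhibition of replicates at least 50% and at least half of replicates each reaching 50%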;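 further: 0% = complete ARNT plus TACC3 wells and 100% = ARNT alone without TACC3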
HSF1 inh = HSF1 inhibition. NIH3T3-HGL HSE-luciferase, MG132-induced, luminescence 8 h; hits give low values. 300,000 compounds, 0.77% hits. activity change, negative = inhibition, % at 7.5 µM (by protocol);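 active means more than half of replicate wells show activity change below -50%, luminescence cut by over half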;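 further: luciferase reports HSF-1 transcriptional activity via heat shock element; 0% = median of DMSO wells and -100% = zero luminescence signal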
HSP90 refold inh = HSP90 refolding inhibition in rabbit reticulocyte lysate; luciferase refolding luminescence, 3 h; 290,000 compounds, 0.91% hits; inhibition, % at 5.6 µM; AID 1789;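 active means inhibition above the screen-wide mean plus 3 SD, computed separately per campaign, cut at about 16% in these data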;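 further: 0% = DMSO wells and 100% = 60 µM geldanamycin wells; inhibitors lower the luminescence because luciferase stays unfolded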
Numbers without * were called inactive; . = not tested or not shown; + = active, no number. An excerpt weighted towards active compounds, which were near 3.1% of everything screened.

SMILES	HIF act	HSF1 activator	ARNT-TACC3 inh	HSF1 inh	HSP90 refold inh
COc1ccccc1NC(=O)c1cc(N)cc(C(=O)Nc2ccccc2OC)c1	0	-1	-3	-5	.
CC(C)NC(=O)N(C)C[C@H]1OCCCC[C@H](C)Oc2ccc(NS(=O)(=O)c3ccc(Cl)cc3)cc2C(=O)N([C@@H](C)CO)C[C@@H]1C	.	.	-6	.	.
CCCCC(=O)NC(c1ccc(Cl)cc1)c1ccc2cccnc2c1O (configuration not stated)	86*	-28	-2	-30	11
O=c1[nH]cc(S(=O)(=O)c2ccccc2)[nH]1	0	-60	-3	-51*	2
O=C(/C=C/c1c(F)cccc1Cl)Nc1nc2ccccc2[nH]1	4	63*	1	18	2
O=C(NC(=S)NC1C2CC3CC(C2)CC1C3)c1ccccc1 (configuration not stated)	0	-66	-12	-58*	3
COc1ccccc1C(=O)NCc1ccc(-c2nc3ccccc3s2)cc1	0	-53	-4	-59*	11
CC(=O)Nc1ccc2nc(NC(=O)COc3ccccc3Cl)sc2c1	2	15	-1	17	-2
COc1ccc(C(=O)CC(=O)C(=O)Nc2ccccc2)cc1	-19	27	29	8	-1
CC(=O)Nc1ccc(OS(=O)(=O)c2ccccc2C)cc1	-1	-93	-10	-91*	5
CN(c1cccc(Cl)c1)S(=O)(=O)c1cccc(C(=O)Nc2nc3ccccc3[nH]2)c1	+	-14	-4	-17	4
CCC(=O)N(C)C[C@@H]1[C@@H](c2ccc(C3=CCCCC3)cc2)[C@H](CO)N1C(C)=O	.	.	1	.	.
CN1CCN(CC(=O)N2N=C(c3cccs3)CC2c2ccco2)CC1 (configuration not stated)	-3	-65	-3	-58*	1
COc1ccccc1/C=C/C(=O)c1cc(Br)ccc1OC(=O)c1ccco1	1	103*	0	76	4
O=C(N/N=C/c1ccc(Br)o1)c1ccc2c(c1)OCCO2	1	-81	3	-79*	1
CCC(=O)N(C)C[C@@H]1Oc2cc(-c3cccc(OC)c3)ccc2S(=O)(=O)N([C@@H](C)CO)C[C@@H]1C	.	.	-11	.	.
COC(=O)c1cc(S(=O)(=O)NCc2ccccc2OC)cn1C	71*	7	.	-1	4
Oc1ccc(N=Nc2ccccc2C(F)(F)F)c2cccnc12	-3	-72	-20	-66*	-1
O=C(CSCc1ccc(Br)cc1)N1CCOCC1	.	0	-10	4	-5
Cn1c(NC(=S)Nc2ccccc2)nc2ccccc21	2	77*	-8	40	1
C[C@H](NC(=O)c1ccccc1)C(=O)Nc1nc(-c2ccccn2)cs1	-1	-1	64*	-4	1
CN1[C@@H]2c3ccc(-c4ccccc4)c(=O)n3C[C@@H]2[C@@H](CO)[C@@H]1C(=O)NC1Cc2ccccc2C1	.	.	-1	.	.
COc1ccc(-c2c(C)nn3c(Cl)c(C)c(C)nc23)cc1	-1	60*	8	29	0
C/C(=N\Nc1nc(-c2ccccn2)nc2ccccc12)c1ccc(F)cc1	0	18	5	7	6
COc1ccc(NC(=O)CSc2c3c(nc4ccccc24)CCCC3)c(OC)c1	1	70*	0	63	3
SMILES	HIF act	HSF1 activator	ARNT-TACC3 inh	HSF1 inh	HSP90 refold inh
CC(C)(C)c1cc(N2CCOCC2)n2ncc(-c3ccccc3)c2n1	-39	2	-5	-1	-3
CO[C@@H]1CN(C)C(=O)c2ccc(NS(=O)(=O)c3ccccc3)cc2OC[C@@H](C)N(Cc2ccccn2)C[C@@H]1C	.	.	17	.	.
O=C(C[C@@H]1CC[C@H](NC(=O)c2ccccc2)[C@@H](CO)O1)NCc1ccncn1	.	.	-6	.	.
CN(c1ccccc1)c1nc(N)c(C#N)c(CC#N)c1C#N	2	69*	-2	47	3
COC(=O)c1cccc(C(=O)N2CCCC(C(=O)c3ccccc3OC)C2)c1 (configuration not stated)	0	59*	-3	20	-4
COc1ccc2c(c1)CCc1c(C(=O)NCc3ccco3)noc1-2	2	29	0	36	-1
Cc1ccc(C(=O)Nc2ncc(C)s2)o1	2	41	3	11	6
Cc1cccnc1NC(=S)NC(=O)/C=C/c1ccccc1	2	56*	0	31	0
O=C(c1cccc(S(=O)(=O)N2CCCCC2)c1)N(CCc1ccccc1)Cc1ccccc1	-1	1	-1	19	.
COC(=O)c1sccc1NC(=O)/C=C/c1ccc(Cl)cc1	1	76*	-4	29	3
OC[C@H]1[C@@H](c2ccc(-c3cccnc3)cc2)[C@@H]2CN(CC3CCOCC3)CCCCN12	.	.	-1	.	.
COc1ccc(-c2cc(C(=O)Nc3ccc(C)c(N)c3)c3ccccc3n2)cc1	-15	74*	4	21	2
CC(C)NC(=O)N(C)C[C@@H]1Oc2c(NC(=O)Nc3ccc4c(c3)OCO4)cccc2C(=O)N([C@@H](C)CO)C[C@@H]1C	.	.	8	.	.
CCOc1ccc(CNS(=O)(=O)c2cc(CN3C(=O)c4cccnc4C3=O)ccc2OC)cc1	-1	-5	7	-1	1
CC(C)NC(=O)N(C)C[C@H]1OCCCC[C@H](C)Oc2ccc(NS(=O)(=O)c3ccc(F)cc3)cc2C(=O)N([C@H](C)CO)C[C@H]1C	.	.	-6	.	.
CC(C)NC(=O)N[C@H]1CC[C@H](CCNS(=O)(=O)c2ccc(F)cc2)O[C@@H]1CO	.	.	-9	.	.
CC(C)CCN(CCC(C)C)C(=O)Cc1c(O)c2ccccc2[nH]c1=O	0	53*	-26	22	2
COc1cc(OC)cc(-c2cc3nc(C)c(CCC(=O)NCc4ccccc4)c(C)n3n2)c1	-3	-53	-9	-57*	13
C[C@@H]1CN([C@@H](C)CO)S(=O)(=O)c2ccc(-c3ccc(F)cc3)cc2O[C@H]1CN(C)S(C)(=O)=O	.	.	4	.	.
Cc1ccccc1NC(=S)C1=C(O)c2sccc2N(C)S1(=O)=O	2	58*	-2	25	2
Cc1ccc2nc(-c3ccc4c(c3)NC(=O)CO4)cn2c1	2	64*	-8	33	2
COCCNC(=O)C[C@@H]1CC[C@@H]2[C@H](COC[C@H](O)CN2C(=O)Nc2ccccc2OC)O1	.	.	-2	.	.
C[C@@H]1CCCCO[C@H](CN(C)C(=O)CCC(F)(F)F)[C@H](C)CN([C@H](C)CO)C(=O)c2cc(NS(=O)(=O)c3cn(C)cn3)ccc2O1	.	.	-12	.	.
COc1cc(/C=N/Nc2nc(=O)[nH]nc2C)cc([N+](=O)[O-])c1O	0	4	76*	-2	3
CC(=O)c1cc(C(=O)Nc2ccc3ccccc3c2)c(C)o1	0	-3	0	6	4
CCn1c(SCC(=O)Nc2oc(C)c3c(C)n[nH]c(=O)c23)nc2sc(C)c(C)c2c1=O	0	-78	-2	-71*	.
Cc1cccc(C)c1NC(=S)N(CCc1ccncc1)C(C)C	0	-10	5	-2	-2
N#Cc1c(NC(=O)C2CC(c3c(F)cccc3Cl)=NO2)sc2c1CCC2 (configuration not stated)	0	21	1	8	-6

Screens deposited in PubChem by several laboratories.
